# Screens: PubChem BioAssay, National Center for Advancing Translational Sciences (NCATS)
# SNCA expr inhib = inhibitors of alpha-synuclein (SNCA) gene expression | HEK-293 SNCA-luciferase knock-in, luminescence, 24 h | Potency, µM (top dose mostly 57.2 µM), without a hit: top-dose activity change, negative = inhibition, hits mostly inhibitors | 140,000 tested, 0.17% active | AID 1671194;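 further: potency means the concentration at half of the fitted maximal effect; plate controls were DMSO cells for no effect and cell-free wells for full effect; nearly all actives have a fitted effect of over 45% in size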
# HEK293 viab = reduces viability of HEK-293 SNCA reporter cells; Potency, µM (doses to about 57.1 µM), for the others: at the highest dose activity change, negative = cytotoxicity, most hits filed as cytotoxic; 150,000 tested, 0.12% active; AID 1671193; HEK-293-SNCA-luc viability, GF-AFC fluorescence, 24 h;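 further: potency means the concentration at half of the fitted maximal effect; 0% = DMSO-treated cells and -100% = medium-only wells without cells; nearly all actives have a fitted effect of over 30% in size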
#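 HEK-293-SNCA-luc cells (1500/well) plated 24 h, then exposed 24 h to a dilution series; GF-AFC added 30 min at 37C, fluorescence 405/540 nm; normalised to medium-only and DMSO wells, Hill fit.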
# IP6K1 inh = IP6K1 kinase inhibition. Q92551. 140,000 tested, 0.81% active. AID 1645851. activity change, % (series mostly up to about 58 µM). IP6K1 kinase, ADP-Glo luminescence, 2 h; active compounds read low; in the data active means activity change below about -25%; further: on the % scale 0 is the no-effect control and ±100 the full control effect
# Target sequence (Q92551 whole entry, looked up): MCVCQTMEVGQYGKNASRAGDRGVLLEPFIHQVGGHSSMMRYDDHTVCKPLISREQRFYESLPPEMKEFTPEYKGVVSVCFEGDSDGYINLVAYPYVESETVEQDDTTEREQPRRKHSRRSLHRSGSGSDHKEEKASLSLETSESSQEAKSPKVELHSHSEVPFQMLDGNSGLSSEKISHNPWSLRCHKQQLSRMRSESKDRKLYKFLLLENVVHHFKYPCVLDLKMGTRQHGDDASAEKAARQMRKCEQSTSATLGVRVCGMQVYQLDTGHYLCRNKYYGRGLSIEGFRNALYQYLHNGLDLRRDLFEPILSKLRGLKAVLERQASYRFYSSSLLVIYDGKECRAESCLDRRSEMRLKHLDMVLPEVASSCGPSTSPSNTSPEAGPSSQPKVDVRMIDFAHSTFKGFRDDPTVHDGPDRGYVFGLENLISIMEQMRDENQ
#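 ADP-Glo luminescence measures ADP made by human IP6K1 during a 2 h RT reaction with ATP/IP6 (mix at 1.3 mM/130 uM); top library doses 57.5 and 19.1 uM final.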
# KDM5B inhibitor = inhibitors of human KDM5B histone demethylase | Q9UGL1 | KDM5B demethylase, FDH-coupled NADH fluorescence (FDH is formaldehyde dehydrogenase) | Potency, µM (top dose mostly 57.7 µM), actives largely listed as inhibitors | 220,000 tested, 2.6% active | AID 1347165; further: potency means the concentration at half of the fitted maximal effect; 0% is about no effect; nearly all actives have a fitted effect of over 70% in size
#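 qHTS format, multiple compound concentrations. Buffer 50 mM HEPES pH 7.5/0.01% Tween-20; 200 nM KDM5BΔAP final; 10 min compound preincubation; substrate-mix levels 12.5 µM peptide, 25 µM α-KG, 0.25 mM NAD⁺; 30 min RT; ΔRFU.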
# The depositor's hits bear a star; i = inactive; ? = inconclusive; nt = no result shown; ! = not confirmed by another sample; [ ] = another dose, or the depositor's remark. An excerpt weighted towards active compounds, which were near 3% of everything screened. Unless noted, the call rests on the fitted dose curve; in most records, active means well fitted curve in the direction sought with a large enough effect; inconclusive means small, poorly fitted or top-dose-only effect, or another doubt; inactive means no such curve, though single readings can be large; an effect the other way counts as inactive or inconclusive.
SMILES,SNCA expr inhib,HEK293 viab,IP6K1 inh,KDM5B inhibitor
CS(=O)(=O)c1ccc(CN2C[C@H](O)C[C@H]2c2nc(-c3cnccn3)no2)cc1,-3%[87.6 µM],13%[87.6 µM],2,35µM*
Cc1noc(C)c1-c1cc2c(cc(C)n2C)c(-c2cccc(O)c2)n1,39%[87.6 µM],10%[87.6 µM],-14,?
COCCNc1ncc(-c2ccsc2)c2c1OCC2,95%[87.6 µM],5%[87.6 µM],6,35µM*
CCCNc1nc2ccccc2nc1C(=O)Nc1cccc(OC)c1,nt,nt,nt,i
Cc1c(-c2ccc(F)cc2)[nH]c2ccc(CNC(=O)CN3CCOC3=O)cc12,-1%,-1%,1,28µM*
COc1ccc(CN2CCOc3nc(-c4cc5ccccc5o4)ncc3C2=O)cc1,-1%[87.6 µM],-9%[87.6 µM],-1,32µM*
O=C(c1cccc(O)c1)N1CC=C(c2cnc3cnc(-c4ccccc4)cn23)CC1,-22%[87.6 µM],-1%[87.6 µM],-7,28µM*
CCCN1C(C(=O)c2ccccc2)=C(OC(=O)COc2ccc(C)cc2)c2ccccc2S1(=O)=O,?,?,-17,?
Cc1oc2cc(OCCN3CCC(C(N)=O)CC3)ccc2c(=O)c1-c1ccc(Br)cc1,nt,nt,nt,i
Cn1c(N)c(-c2csc(Nc3ccccc3)n2)c(=O)n(C)c1=O,nt,nt,nt,i
O=C1c2cnc(-c3cc4ccccc4o3)nc2OCCN1Cc1ccccc1,-39%[87.6 µM],-8%[87.6 µM],-12,i
Cc1ccc(C#N)c(NCc2cccnc2N2CCN(c3ccccn3)CC2)n1,-13%,-15%,14,28µM*
CC(C)(C)c1nc(C(=O)NCCc2ccc(Cl)cc2)n2ccncc12,-10%,-17%,11,79µM*
O=C(CSc1nnc2ccccn12)Nc1ccc(S(=O)(=O)N2CCCC2)cc1,nt,nt,nt,i
c1ccc(CCCc2noc(-c3ccc(N4CCOCC4)nc3)n2)cc1,103%,-2%,0,35µM*
CCN(CC)CCNC(=O)c1ccc2c(c1)N(S(C)(=O)=O)CC2,36%,8%,0,28µM*
Cc1ccc(NC(=O)Cn2ccn3nc(-c4ccccc4)c(CO)c3c2=O)c(C)c1,-18%,4%,-2,32µM*
COc1ccc(C(=O)NC2CCCN(c3ccc4nnc(C)n4n3)C2)cc1 (stereo not drawn),nt,nt,-2,nt
Cc1ccc(C(=O)N(Cc2ccco2)C2CC2)s1,nt,nt,nt,i
CN(C)C(=O)c1ccc(-c2ccc(N3CCCCCC3)nc2)cc1,25%,-23%,1,28µM*
Cc1noc(C)c1-c1cc2cc(C(C)C)oc2c(-c2cccnc2)n1,46%[87.6 µM],3%[87.6 µM],-7,32µM*
CCOc1ccc(N/C=C/C(=O)c2cc(C)ccc2C)cc1,nt,nt,nt,i
CCCCCNC(=O)Cc1csc2nc(C)c(-c3cc(C)n(-c4ccccc4F)n3)c(=O)n12,-5%,-10%,15,?
COc1ccc(-c2noc(-c3nc(-c4cccnc4)no3)n2)cc1,11%,-4%,0,35µM*
Cc1ccccc1NC(=O)COC(=O)c1cccc2c(=O)c(C)c(-c3ccccc3)oc12,nt,nt,nt,i
SMILES,SNCA expr inhib,HEK293 viab,IP6K1 inh,KDM5B inhibitor
COc1ccc(-n2cc(CN3CCC(O)CC3)c(-c3cccc(F)c3)n2)cc1,54%,-11%,13,28µM*
CC1(COc2ccc3[nH]ccc3c2)COc2ccc(C(=O)Nc3cccnc3)cc2N1 (stereo not drawn),-28%[87.6 µM],-10%[87.6 µM],-21,35µM*
CC(C)(C)c1nc(C(=O)N2CCN(c3ncccn3)CC2)n2ccncc12,1%,2%,-18,79µM*
COCCN1C(=O)c2cccn2CC1CNC(=O)Cc1cccc(F)c1 (stereo not drawn),-11%,3%,12,i
Cc1nc(Nc2cccc(C(F)(F)F)c2)sc1C(=O)N(C)C,nt,nt,nt,i
O=C(CC1C(=O)NCCN1Cc1ccccc1)NC1C2CC3CC(C2)CC1C3 (stereo not drawn),17%,4%,19,i
COCCNc1cc(-c2noc([C@@H]3CCCN3CC(C)C)n2)ccn1,7%[87.6 µM],-25%[87.6 µM],8,32µM*
CC(C)NC(=O)c1cc(-c2ccccc2F)cc2c1OCCN2Cc1cccnc1,?,?,-15,22µM*
CCCc1noc(-c2cccn3c(CNC(=O)c4ccccc4C)nnc23)n1,-20%,1%,3,13µM*
CCOc1ccccc1NC(=O)Nc1cc(C)c2nc(NC(=O)c3ccccc3)sc2c1,nt,nt,nt,i
O=C(c1cc(F)cc(F)c1)N1CCC(Oc2ncccc2C(=O)N2CCCCC2)C1 (stereo not drawn),-22%,-4%,0,i
CC1(C)CC(=O)C(C(c2ccc(Cl)cc2Cl)C2C(=O)CC(C)(C)CC2=O)C(=O)C1,nt,nt,nt,i
CN(Cc1ccccc1)C(=O)c1cc(=O)[nH]c2ccc(S(=O)(=O)Nc3ccc(F)cc3)cc12,nt,nt,nt,i
O=C(NCc1coc(-c2cccs2)n1)c1ccc(Cl)cc1,nt,nt,nt,i
c1ccc(-c2ccnc3nc(C4CC4)nn23)cc1,10%,12%,7,28µM*
Cn1ncc2c(C(=O)NCCc3ccc(Cl)cc3)cc(-c3ccc(Cl)cc3Cl)nc21,?,-14%,-16,71µM*
O=C(Nc1ncc(-c2cccc(F)c2)c2c1OCC2)c1ccc(F)c(Cl)c1,42%[87.6 µM],-25%[87.6 µM],-15,22µM*
O=C(NCC(F)(F)F)c1cc(Br)cn2ccnc12,25%[87.6 µM],4%[87.6 µM],2,35µM*
N#Cc1ccc(CN2CCn3c(nnc3C3CCCNC3)C2)cc1 (stereo not drawn),?,-24%,3,20µM*
COc1cc(OC)c(NS(=O)(=O)c2cc(C(=O)N3CCCCC3)ccc2C)cc1Cl,nt,nt,nt,i
O=C(Nc1ccccc1F)c1ccc(-c2ccccc2)cc1,nt,nt,nt,i
COc1ccc(-c2ccc3nnc(CNC(=O)CNC(=O)c4ccccc4)n3n2)cc1,-4%,-3%,-7,28µM*
COc1ccc(C(=O)Nc2ccc(-c3noc([C@@H]4CCCN4CCCc4ccccc4)n3)cn2)cc1,10%,-16%,12,25µM*
CN(C)CCNC(=O)CCC[C@@H]1[C@H]2CCCN3CCC[C@@H](CN1C)[C@@H]23,?,-7%,-5,i
CC1(COc2cccnc2)COc2ccc(C(=O)NCc3cnccn3)cc2N1 (stereo not drawn),-26%[87.6 µM],15%[87.6 µM],-8,i
Cc1noc(C)c1-c1cc2c(cc(-c3ccccc3)n2C)c(N(C)C)n1,-17%[87.6 µM],-3%[87.6 µM],-3,i
COCCCNc1nc2c(S(=O)(=O)c3ccccc3)nnn2c2ccccc12,-4%,1%,3,79µM*
